The source of these data is PubChem BioAssay.

A short description of experiment [1]: inhibitors of TNFa-induced NFkB p65 translocation, primary screen, imaging, HUVEC, MLSMR starter and 10KST1 sets (AID 438;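 active = inhibition above 20% together with a positive visual image hit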;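 note: compound added about 3h40 before a 20 min TNFalpha stimulation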;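 for inhibition: signal is the nuclear over cytoplasmic p65 intensity ratio per well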). The conditions noted are these: HUVEC TNFa-induced p65 nuclear translocation; cell count: measured here: nuclei count (cytotoxicity indicator), at 2.08 µM; inhibition: at 2 µM, stronger effect = higher value, 0% TNFa-plus-vehicle, 100% no-TNFa wells.

Experiment [2] can be described thus: inhibitors of mutant huntingtin aggregation, primary screen, imaging, exon1htt(103Q)mCFP cells, high-content imaging (AID 483;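 active = visual image review flags a hit and inhibition of aggregation exceeds 20%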;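 note: compound exposure lasted 3 days before fixation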;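 for nuclei count: percent of the per-plate median nuclei count of sample wells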). The note with it: exon1htt(103Q)mCFP cell line, aggregate imaging, at 2 µM; inhibition of aggregation: stronger effect = higher value; nuclei count: measured here: cell count, toxicity.
The nature of experiment [3]: inhibitors of E-selectin induction by TNFa, primary screen, imaging, HUVEC, immunofluorescence, MLSMR starter and 10KST1 sets (AID 487;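 active = visually confirmed hit in the image check and inhibition above 20%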;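 for inhibition: signal is fraction of cell area covered by stained E-selectin grains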;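 for nuclei count: 100% = median nuclei count of all wells on the same plate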). The note with it: HUVEC TNFalpha-induced E-selectin immunofluorescence imaging, at 2 µM; inhibition: stronger effect = higher value; nuclei count: measured here: cell number, toxicity.
Experiment [4] deals with Voltage-gated potassium channel subunit beta-2 (Rattus norvegicus) (UniProt P62483). Put plainly: KvBeta enzyme negative modulators, primary screen, biochemical, NADPH fluorescence (AID 622;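 active = fluorescence slope higher than the sample average by over 3 SD, cut at about -0.22 in these data, passing the limit was not always enough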;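 note: slope of raw intensity against log time taken from 70 to 1610 s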). The note with it: recombinant KvBeta, 4-cyanobenzaldehyde reduction, at 10 µM, stronger effect = higher value.
The target is the same in experiment [5]. As to the kind of experiment: KvBeta positive modulators, primary screen, biochemical, NADPH fluorescence (AID 623).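 Note: fluorescence intensity change per second fitted from 20 to 320 s.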 The conditions noted are these: Recombinant KvBeta, NADPH fluorescence decrease slope, 10 min; at 10 µM; stronger effect = lower value.
Experiment [6] concerns the target Alpha-2C adrenergic receptor (Homo sapiens) (UniProt P18825). As to the kind of experiment: modulators of alpha2C/GIRK thallium flux, primary screen, cell-based, HEK293 alpha2C/GIRK1/2 (AID 624;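 active = fluorescence slope after compound addition differing from the mean of all screened samples at 99.7% confidence, in either direction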;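 note: slope of fluorescence ratio to pre-addition baseline per second over 15 to 24 s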). The conditions noted are these: thallium flux BTC fluorescence, at 10 µM, actives lie on both sides.
Experiment [7] in a line: inhibitors of Sendai virus-induced IRF3 signaling, primary screen, TLR/RLR signaling modifier project, cell-based, Sendai virus stimulus, luciferase, 10K MLSCN set (AID 602276;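 active = inhibition at or above 50% at 10 µM; inactive = inhibition below 50%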;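 note: firefly luciferase from ISG56 promoter only with Renilla not read in this screen; 0% = Sendai virus plus DMSO and 100% = medium plus DMSO without virus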). The conditions noted are these: HEK293 RL24 IRF3 luciferase reporter, at 10 µM, stronger effect = higher value. Background: Reporter assays use an easily measured gene product as a stand-in for the process of interest.

Experiment [8] can be described thus: inhibitors of poly I:C-induced TLR3 signaling, primary screen, cell-based, poly I:C stimulus, luciferase, 10K MLSCN set (AID 602277;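 active = inhibition of the reporter signal at or above 50%; inactive = inhibition below 50%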). The note with it: HEK293-TLR3 RL24 IRF3 luciferase reporter, at 10 µM, stronger effect = higher value.

Activity calls are given as the source filed them.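 Rule for the calls, unless noted: active = NADPH fluorescence slope more negative than the mean of all samples by about 3 SD, 99.7% confidence; inactive = the rest.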

Alpha-2C adrenergic receptor (Homo sapiens), sequence (P18825 whole entry, looked up): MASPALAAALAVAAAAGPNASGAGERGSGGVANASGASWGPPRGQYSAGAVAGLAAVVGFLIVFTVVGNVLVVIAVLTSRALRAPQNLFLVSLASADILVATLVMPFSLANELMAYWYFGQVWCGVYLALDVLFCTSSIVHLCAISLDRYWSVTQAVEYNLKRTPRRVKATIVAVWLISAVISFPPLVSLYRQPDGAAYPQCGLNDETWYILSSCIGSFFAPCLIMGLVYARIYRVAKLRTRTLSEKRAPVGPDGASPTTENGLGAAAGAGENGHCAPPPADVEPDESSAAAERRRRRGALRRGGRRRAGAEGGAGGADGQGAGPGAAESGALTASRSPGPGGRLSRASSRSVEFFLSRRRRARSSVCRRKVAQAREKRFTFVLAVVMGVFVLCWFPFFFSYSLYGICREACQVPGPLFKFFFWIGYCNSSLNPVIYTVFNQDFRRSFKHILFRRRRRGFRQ
Voltage-gated potassium channel subunit beta-2 (Rattus norvegicus), sequence (P62483 whole entry, looked up): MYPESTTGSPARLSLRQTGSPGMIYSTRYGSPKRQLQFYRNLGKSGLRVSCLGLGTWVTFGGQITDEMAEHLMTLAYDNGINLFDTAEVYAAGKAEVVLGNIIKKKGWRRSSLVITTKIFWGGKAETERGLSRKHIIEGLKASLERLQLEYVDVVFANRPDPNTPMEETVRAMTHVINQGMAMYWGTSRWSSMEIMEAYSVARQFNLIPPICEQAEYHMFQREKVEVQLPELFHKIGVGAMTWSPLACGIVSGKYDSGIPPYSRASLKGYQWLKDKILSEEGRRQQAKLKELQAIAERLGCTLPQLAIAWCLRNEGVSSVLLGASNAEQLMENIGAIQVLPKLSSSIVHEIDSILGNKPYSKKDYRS

As usually defined, the inhibition is the drop in the measured response relative to a control, in per cent. For `CN(C)c1ccc(CNn2cnnc2)cc1`, the cell count in experiment [1] was 499. In addition, the inhibition is 4.4% (inactive) in experiment [1], -50.6% (inactive) in experiment [3], 5.14% (inactive) in experiment [7] and 16.1% (inactive) in experiment [8]. For the same compound, the inhibition of aggregation in experiment [2] was 3.2% (inactive). Also, the nuclei count in experiment [2] was 68.8%; in experiment [3], 102%. Besides, the fluorescence slope in experiment [4] was -0.369 (inactive). The NADPH fluorescence slope in experiment [5] was 1.6e-05 (inactive). The slope in experiment [6] was 0.00382 (inactive).

Take `O=C(Nc1ccc(CN2CCOCC2)cc1)c1cc2ccccn2n1`: the cell count in experiment [1] is 579. Further, the inhibition in experiment [1] is 0% (inactive); in experiment [3] it was 8.4% (inactive); in experiment [7], 45.9% (inactive); in experiment [8], 12% (inactive). In experiment [2], the inhibition of aggregation was -6.8% (inactive). Also, the nuclei count in experiment [2] was found to be 99.9%; in experiment [3], 108%. For the same compound, the fluorescence slope in experiment [4] is -0.596 (inactive). The NADPH fluorescence slope in experiment [5] was -1.7e-05 (inactive). The slope in experiment [6] was 0.00566 (inactive).

On to `C=COCCNC(=O)Nc1ccc(Cl)c(Cl)c1`, for which, in experiment [1], the cell count turned out to be 387. Further, the inhibition in experiment [1] was -7% (inactive); in experiment [3] it was -170% (inactive); in experiment [7], -35.4% (inactive); in experiment [8] it was -41.6% (inactive). The inhibition of aggregation in experiment [2] was 4.5% (inactive). Besides, the figures for the nuclei count in experiment [2] and in experiment [3] were 101% and 119%, respectively. For the same compound, the fluorescence slope in experiment [4] was -0.348 (inactive). For the same compound, in experiment [5], the NADPH fluorescence slope was -4.7e-05 (inactive). For the same compound, in experiment [6], the slope is 0.00498 (inactive).

In the case of `C/C(N)=C(/C#N)C(=O)COC(=O)CCSc1ccccc1`, in experiment [1], the cell count is 422. Besides, the inhibition in experiment [1] is 3.1% (inactive); in experiment [3], -20.4% (inactive); in experiment [7], 13.7% (inactive); in experiment [8], -9.84% (inactive). The inhibition of aggregation in experiment [2] was 7.6% (inactive). The figures for the nuclei count in experiment [2] and in experiment [3] were 117% and 107%, respectively. Also, in experiment [4], the fluorescence slope was -0.464 (inactive). Also, the NADPH fluorescence slope in experiment [5] was -6.7e-05 (inactive). Further, the slope in experiment [6] is 0.00505 (inactive).

On to `O=C(NCc1ccco1)C(c1ccco1)N(C(=O)Cn1nnc2ccccc21)c1ccc2c(c1)CCC2` (centres undefined), for which the cell count in experiment [1] turned out to be 329. For the same compound, the inhibition in experiment [1] is -8% (inactive); in experiment [3], 23.8% (inactive); in experiment [7] it was 14.9% (inactive); in experiment [8], 21.8% (inactive). The inhibition of aggregation in experiment [2] is -0.5% (inactive). For the same compound, the nuclei count is 103% in experiment [2] and 104% in experiment [3]. Besides, the fluorescence slope in experiment [4] was -0.519 (inactive). For the same compound, in experiment [5], the NADPH fluorescence slope was -6.5e-06 (inactive). Further, in experiment [6], the slope is 0.00472 (inactive).

As for `CC1(C)NC(=O)N(CC(O)COc2cccc(F)c2)C1=O` (centres undefined), in experiment [1], the cell count was determined as 690. Besides, the inhibition in experiment [1] was -1.1% (inactive); in experiment [3] it was -65.7% (inactive); in experiment [7], -5.23% (inactive); in experiment [8] it was 19.5% (inactive). In addition, the inhibition of aggregation in experiment [2] is 8.4% (inactive). Besides, the nuclei count in experiment [2] worked out at 72.2%; in experiment [3] it was 105%. In addition, the fluorescence slope in experiment [4] was -0.592 (inactive). The NADPH fluorescence slope in experiment [5] is -2.3e-05 (inactive). In experiment [6], the slope was 0.00622 (inactive).

For `O=C1CCCC2=C1C(c1cccc(Br)c1)n1nc(-c3ccco3)nc1N2` (centres undefined), in experiment [1], the cell count worked out at 568. Moreover, the inhibition in experiment [1] was -1.5% (inactive); in experiment [3], 11.1% (inactive); in experiment [7], 9.76% (inactive); in experiment [8] it was 24.2% (inactive). In addition, in experiment [2], the inhibition of aggregation is -10.2% (inactive). The nuclei count in experiment [2] was 100%; in experiment [3], 109%. In addition, the fluorescence slope in experiment [4] was -0.523 (inactive). For the same compound, in experiment [5], the NADPH fluorescence slope is -2.2e-05 (inactive). Also, the slope in experiment [6] is 0.00646 (inactive).

Take `CCOc1ccc(N2C(N)=NC(N)=NC2(C)C)cc1`: the cell count in experiment [1] came to 401. In addition, the inhibition was 2.5% (inactive) in experiment [1], -19.5% (inactive) in experiment [3], 11.2% (inactive) in experiment [7] and 26.1% (inactive) in experiment [8]. Further, the inhibition of aggregation in experiment [2] was 5.2% (inactive). The nuclei count came to 103% in experiment [2] and 105% in experiment [3]. The fluorescence slope in experiment [4] is -0.644 (inactive). Besides, the NADPH fluorescence slope in experiment [5] is 5.9e-05 (inactive). In addition, in experiment [6], the slope is 0.00717 (inactive).

`COc1cccc(OC)c1OCCNCCO`: in experiment [1], the cell count worked out at 632. For the same compound, the inhibition in experiment [1] was -3.4% (inactive); in experiment [3], 8.1% (inactive); in experiment [7] it was 13.1% (inactive); in experiment [8], 20.6% (inactive). Moreover, the inhibition of aggregation in experiment [2] was 7.9% (inactive). Moreover, the nuclei count in experiment [2] was found to be 118%; in experiment [3], 90.6%. For the same compound, the fluorescence slope in experiment [4] was -0.436 (inactive). Also, the NADPH fluorescence slope in experiment [5] was 3.2e-05 (inactive). Besides, the slope in experiment [6] is 0.00544 (inactive).

In the case of `CN(Cc1ccccc1)C(=O)CNC(=O)Cn1cnc2ccccc2c1=O`, the cell count in experiment [1] stood at 773. Further, the inhibition in experiment [1] was 1.1% (inactive); in experiment [3], -18.9% (inactive); in experiment [7] it was 4.6% (inactive); in experiment [8], 10.1% (inactive). Besides, the inhibition of aggregation in experiment [2] is -13.9% (inactive). Besides, the results for the nuclei count in experiment [2] and in experiment [3] were 95.7% and 111%, respectively. Moreover, the fluorescence slope in experiment [4] was -0.602 (inactive). In experiment [5], the NADPH fluorescence slope was -2.5e-06 (inactive). In experiment [6], the slope is 0.00729 (inactive).

As for `CCN1C(=O)CC(N2CCC(Nc3ccc(F)cc3)CC2)C1=O` (centres undefined), the cell count in experiment [1] was 559. For the same compound, the inhibition in experiment [1] is -9.7% (inactive); in experiment [3] it was -72% (inactive); in experiment [7], -4.21% (inactive); in experiment [8], -6.01% (inactive). Besides, the inhibition of aggregation in experiment [2] was 6.4% (inactive). Also, the nuclei count in experiment [2] is 57.1%; in experiment [3], 94.1%. For the same compound, in experiment [4], the fluorescence slope was -0.541 (inactive). For the same compound, in experiment [5], the NADPH fluorescence slope was 6.8e-06 (inactive). Also, the slope in experiment [6] is 0.00599 (inactive).

Turning to `Cc1ccc(Cn2nnnc2CN2CCC(O)(c3ccccc3F)CC2)cc1`, the cell count in experiment [1] was determined as 784. The inhibition in experiment [1] was 0.2% (inactive); in experiment [3], -57% (inactive); in experiment [7] it was 20.8% (inactive); in experiment [8] it was 16.6% (inactive). Moreover, in experiment [2], the inhibition of aggregation was 12.3% (inactive). In addition, the nuclei count was 96.1% in experiment [2] and 122% in experiment [3]. Besides, in experiment [4], the fluorescence slope was -0.498 (inactive). Further, the NADPH fluorescence slope in experiment [5] is -5.4e-05 (inactive). Further, the slope in experiment [6] is 0.00492 (inactive).

`Cc1nnc(N2C(=O)c3oc4ccccc4c(=O)c3C2c2ccco2)s1` (centres undefined): the cell count in experiment [1] came out at 804. Besides, the inhibition in experiment [1] is -5.5% (inactive); in experiment [3], -28.9% (inactive); in experiment [7] it was 12.3% (inactive); in experiment [8] it was 13.8% (inactive). Besides, the inhibition of aggregation in experiment [2] was 8.3% (inactive). In addition, the nuclei count in experiment [2] was 98.1%; in experiment [3], 124%. In experiment [4], the fluorescence slope is -0.579 (inactive). For the same compound, in experiment [5], the NADPH fluorescence slope is -2.5e-05 (inactive). The slope in experiment [6] is 0.00589 (inactive).

On to `COc1ccc(CNC(=O)c2cnc3n(c2=O)CCS3)cc1`, for which the cell count in experiment [1] was 591. The inhibition in experiment [1] was -6.4% (inactive); in experiment [3], 15.6% (inactive); in experiment [7] it was 10.9% (inactive); in experiment [8] it was 29.1% (inactive). For the same compound, in experiment [2], the inhibition of aggregation was 15.6% (inactive). Moreover, the nuclei count in experiment [2] is 97.2%; in experiment [3], 95.7%. Moreover, the fluorescence slope in experiment [4] is -0.369 (inactive). In addition, the NADPH fluorescence slope in experiment [5] is 4e-05 (inactive). Besides, in experiment [6], the slope is 0.00542 (inactive).
